# Screens from PubChem.
# An excerpt weighted towards active compounds, which were near 10% of everything screened.
# ALOX12 inhib = blocks human 12-lipoxygenase activity; 150,000 compounds, 0.12% hits; Potency, µM (series often up to 57.1 µM), for the others: at the highest dose activity change, negative = inhibition, actives largely listed as inhibitors; AID 1452; purified 12-hLO, xylenol orange hydroperoxide absorbance; active = well fitted inhibition curve with a large enough effect; inconclusive = small, poorly fitted or top-dose-only effect; also: potency is read from the fitted curve at half-maximal effect; nearly all actives have a fitted effect of over 55% in size
# Target sequence (P18054 whole entry, looked up): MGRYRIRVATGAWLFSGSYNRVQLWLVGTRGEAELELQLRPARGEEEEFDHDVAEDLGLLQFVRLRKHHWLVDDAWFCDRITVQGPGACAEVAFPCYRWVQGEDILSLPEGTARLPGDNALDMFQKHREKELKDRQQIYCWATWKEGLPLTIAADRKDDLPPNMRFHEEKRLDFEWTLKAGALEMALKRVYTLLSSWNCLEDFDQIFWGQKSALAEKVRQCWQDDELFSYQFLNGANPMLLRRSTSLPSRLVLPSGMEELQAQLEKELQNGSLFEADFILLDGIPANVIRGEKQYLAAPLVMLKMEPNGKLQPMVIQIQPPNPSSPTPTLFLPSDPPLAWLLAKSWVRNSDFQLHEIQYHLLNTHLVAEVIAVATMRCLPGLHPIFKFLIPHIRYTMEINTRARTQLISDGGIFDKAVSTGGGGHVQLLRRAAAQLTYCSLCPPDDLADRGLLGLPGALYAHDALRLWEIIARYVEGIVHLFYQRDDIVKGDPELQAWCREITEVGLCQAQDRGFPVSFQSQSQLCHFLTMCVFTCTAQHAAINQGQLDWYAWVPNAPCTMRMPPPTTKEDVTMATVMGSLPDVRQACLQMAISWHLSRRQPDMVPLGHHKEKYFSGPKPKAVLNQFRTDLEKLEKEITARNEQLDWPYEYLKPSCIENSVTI
#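 150 nM 12hLO, 25 mM Hepes pH 7.0 + 0.01% Triton X-100; cpd preinc 15 min RT; 40 uM arachidonic acid, 30 min RT; Fe-XO 30 min; A573/A405 ratio as read-out.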
# PNC assembly inh = inhibitors of perinucleolar compartment assembly; AID 2417; activity change (PNC), negative = inhibition, % at 10 µM; 140,000 compounds, 3.1% hits; PC3M PTB-GFP, PNC prevalence imaging, 16 h; stronger effect = lower value;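 active = readout at or below -70, meaning at least 70% loss of cells showing the perinucleolar compartment, a nuclear body marking cancer cells; inconclusive = readout between -30 and a set limit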;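 also: plate controls were DMSO wells for no effect and camptothecin positive control wells for full effect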
#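 PC3M cells stably expressing PTB-GFP, 750–1000 cells/well, treated 16 h at 37 °C with compound (23 nl of library stock), in duplicate. After paraformaldehyde fixation and Hoechst stain, imaged at 20x; PNC prevalence scored by image analysis.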
# HPGD inh = blocks human HPGD enzyme activity. purified HPGD, NADH fluorescence kinetic, PGE2 substrate. Potency, µM, for inactives: at the top dose activity change, negative = inhibition, usual class: inhibitors. 150,000 compounds, 4.3% hits. AID 894; also: potency is read from the fitted curve at half-maximal effect
#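 NADH formation kinetics: reaction with 30 uM PGE2 and 1 mM NAD+ (final), 20 nM enzyme, Tris-HCl pH 8 with Tween 20, after 15 min compound preincubation at room temperature. Fluorescence change, last versus first of five reads.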
# ALDH1A1 inh = ALDH1A1 (human) enzyme inhibition; P00352; Purified ALDH1A1, NADH fluorescence, propionaldehyde substrate; Potency, µM (highest dose often 75.3 µM), for inactives: at the highest dose activity, negative = inhibition, usual class: inhibitors; 220,000 compounds, 7.3% hits; AID 1030;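 also: potency is read from the fitted curve at half-maximal effect; plate controls were no enzyme wells and a reference inhibitor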
# Lamin A splicing = modulators of lamin A splicing; HeLa LMNA splicing GFP/RFP minigene ratio, 48 h; Potency, µM (highest dose often 46.1 µM), without a hit: top-dose ratio change, negative = inhibition, most hits filed as inhibitors; 200,000 compounds, 0.01% hits; AID 1487; active = well fitted inhibition curve with a large enough effect in the signal ratio, with a control signal flat, not every such curve was filed as active; inconclusive = small, poorly fitted or top-dose-only effect, or effect the other way, or a change in a side signal; the % refers to the signal ratio; also: potency is read from the fitted curve at half-maximal effect
#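 S3 HeLa cells stably expressing lamin A-EGFP splicing minigene plus DsRed2, 600 cells/well, 48 h compound exposure at 37C. Laser-scanning cytometry; analysed as GFP (500-530 nm)/RFP (575-640 nm) total intensity ratio; 0.5% DMSO vehicle.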
# * marks the source's active call; other numbers are inactive results; ? = inconclusive; / = not tested or not shown; [ ] = another dose, or the depositor's remark. Unless noted, calls follow the shape of the dose curve; as a rule, active = well fitted inhibition curve with a large enough effect (not every such curve was filed as active); inconclusive = small, poorly fitted or top-dose-only effect, or another doubt; inactive = no such curve, though single readings can be large or run the other way. Unless noted, % is scaled to controls: 0 for no effect and ±100 for the full control effect.
SMILES,ALOX12 inhib,PNC assembly inh,HPGD inh,ALDH1A1 inh,Lamin A splicing
CN(C)c1ccc(/C=C(/C#N)C(=O)NCc2ccccc2)o1,-4%,-83*,-11%,?,-9%
Cc1ccc2[nH]c(C(=O)NN=C3CCCCC3)c(-c3ccccc3)c2c1,/,/,/,1.4µM*,/
[O][C@H]1[C@@H](O)[C@@H](CO)O[C@@H](O[C@@H]2[C@@H]3OC[C@H]2O[C@H](O[C@@H]2[C@@H](O)[C@H](C[C@@H]4[C@@H]5OC[C@H]4O[CH][C@@H]5O)O[C@H](CO)[C@@H]2OS(=O)(=O)O)[C@@H]3OS(=O)(=O)O)[C@@H]1O,-3%[0.00818 µM],/,-6%,6%,/
Cc1cc(C)n2nc(SCCOc3ccccc3)nc2n1,/,/,/,1%,/
CCc1nc(SCC(=O)NCCc2ccccc2)c2oc3ccccc3c2n1,-7%,3,-14%,-4%,14%
COc1ccc(NC(=O)c2cc(C3CC3)nc3c2c(C)nn3-c2ccccc2)c(OC)c1,/,/,/,/,14%[46 µM]
O=C1c2oc3ccccc3c(=O)c2C(c2ccc(O)cc2)N1Cc1ccc2c(c1)OCO2 (stereo unspecified),/,/,/,/,7%[46 µM]
C=C(C)CNC(=S)Nc1nc2c(cc1C(=O)OCC)CCCC2,0%,-15,-13%,1µM*,2%
O=S(=O)(Cc1ccccc1)N1CCn2c(nc3ccccc32)C1,-6%,-87*,-3%,-2%,1%
NNC(=O)c1cnn(Cc2ccccc2)c1N,7%,-22,-9%,13µM*,13%
Cc1cc(-c2ccccc2)nc(SCC(=O)N2CCCC2)n1,/,/,/,-1%,0%[46 µM]
Cc1cc(NC(=O)CCc2ccc(S(=O)(=O)N3CCOCC3)cc2)n(-c2ccccc2)n1,-5%,-100*,-8%,2%,?
COc1ccc(OC)c(N(CC(=O)Nc2cccnc2)S(=O)(=O)c2ccc(C)cc2)c1,12%,13,7.1µM*,-7%,-21%
Cc1nonc1NC(=O)CSc1nnc(-c2ccoc2C)n1-c1cccc(Cl)c1,-7%,?,-9%,10µM*,-8%
CC(=O)Nc1ccc(S(=O)(=O)Oc2ccc(C(=S)N3CCC(O)CC3)cc2)cc1,-3%,23,32µM*,4%,?
O=C(CSc1nc2scc(-c3ccco3)c2c(=O)n1-c1ccccc1)NCC1CCCO1 (stereo unspecified),-13%,-6,-9%,13µM*,12%
O=C(NNC(=S)Nc1ccccc1)Nc1ccccc1,/,/,/,14µM*,-9%[46 µM]
O=C(CSCc1ccc(Cl)cc1)c1ccco1,-7%,3,22µM*,?,8%
CC(C)(C)C(=O)Nc1nc(=S)ss1,-2%,29,32µM*,5.6µM*,-15%
O=C(NCc1nnc(SCC(=O)N2CCC(Cc3ccccc3)CC2)o1)c1ccccc1F,-3%,-27,-9%,8.9µM*,?
O=c1c(-c2ccccc2)nc2cnc(N3CCOCC3)nc2n1Cc1cccs1,/,/,/,?,-6%
c1ccc2c(CN3CCCCC3)csc2c1,3%,-2,3%,3%,-1%
CC1CCN(C(=O)c2cc(-c3ccc(Cl)c(Cl)c3)on2)CC1,4%,216,14µM*,?,?
CCN(Cc1ccccc1)C(=O)c1nc(-c2cccc(F)c2)n2c1CCCCC2,/,/,/,/,0%[46 µM]
Cc1cc(C)c2c(=O)[nH]c(SCc3ccccc3C)nc2n1,/,/,/,-3%,/
SMILES,ALOX12 inhib,PNC assembly inh,HPGD inh,ALDH1A1 inh,Lamin A splicing
CN1CCC(=NNc2ccc(S(=O)(=O)N3CCOCC3)cc2[N+](=O)[O-])CC1,-1%,-12,-14%,0%,0%
COc1ccc(CN2C(=O)CSC2c2ccncc2)cc1 (stereo unspecified),/,/,/,4%,/
O=c1cnc2cncnc2n1Cc1ccccc1,/,/,/,4µM*,?
O=C1Nc2ccccc2N=C(c2ccccc2)C1N1CCOCC1 (stereo unspecified),-3%,?,-11%,22µM*,4%
C/C(=N\NS(=O)(=O)c1ccc(C)cc1)c1cc2ccccc2oc1=O,/,/,/,16µM*,?
CC(C)(C)NS(=O)(=O)c1ccc(CCC(=O)Nc2ccc3c(c2)OCCO3)cc1,0%,-15,-6%,4µM*,-15%
O=C(NC(=S)N1CCN(c2ccc([N+](=O)[O-])cc2)CC1)c1ccccc1Cl,/,/,/,?,-8%[46 µM]
CCC1=C2CC[C@H]3C(=O)N(CC(=O)OC)C(=O)[C@H]3[C@H]2[C@@]2(Cc3ccccc3)C(=NCCOC)OC(=O)N2C1=O,1%,/,-8%,-10%,/
